In ChEMBL document CHEMBL4513216, “Probing the Open Global Health Chemical Diversity Library for Multistage-Active Starting Points for Next-Generation Antimalarials” (ACS Infect Dis, 2020) one finds INHIBITION data, which are given here for 52 compounds.

Each structure is given as a SMILES string. The campaign covered roughly 69,000 compounds. About 8,600 (12%) showed an effect of 50% or more. This is one part of a sample in which strong results are shown more often than they occur.

This assay relates to Plasmodium berghei. The assay can be described thus: Screen against P. berghei liver stage (PbLuc), transformed with Luciferase, at 10uM. Format: functional, HepG2. The conditions noted are these: tested at 10 uM.
Consider `O=C(Nc1ncn(CC(=O)N2CCCCCC2)n1)C1CCCC1`, for which the INHIBITION amounted to 2.7%.
Turning to `Cc1ccn2cc(C(=O)N3CCCC(Cn4cc(CO)nn4)C3)nc2c1` (configuration not stated), the INHIBITION was found to be 36.7%.
Regarding `CC(NCc1nnc2n1CCCC2)C(=O)N1CCc2sccc2C1` (configuration not stated), the INHIBITION is recorded as -21.9%.
Turning to `CCCc1noc(CCCC(=O)N2CCCC2c2cnn(C)c2)n1` (configuration not stated), the INHIBITION is on record as 64.7%.
Consider `Cc1cccc(C(=O)N(C)Cc2cc(Br)cs2)n1`, for which the INHIBITION was found to be 37.1%.
`CC(=O)N1CCOC2(CCN(C(=O)C3CC3)CC2)C1`: the INHIBITION is reported as 85.6%.
As for `Nc1cc(-c2c[nH]nc2C2CCCN2CCCc2ccccc2)ccn1` (configuration not stated), the figure is 17.8%; as for `CCC(CC)C(=O)NC1CCCc2nc(N3CCOCC3)ncc21` (configuration not stated), 7.52%.
Take `Cc1noc(C)c1CNC(=O)Nc1ccc(N2CCOC(C)C2)cc1` (configuration not stated): the INHIBITION stood at 5.94%.
For the compound `CN(Cc1nnc(C2CC2)n1C)C1CCN(CCc2cccs2)C1` (configuration not stated), the INHIBITION was found to be -39.9%.
Take `CCNc1ncc(C)c(-c2cnn(C)c2)n1`: the INHIBITION is 27.6%.
In the case of `Cc1ccnc(C(NC(=O)c2sc(C)nc2C)C2CC2)n1` (configuration not stated), the INHIBITION is 63.5%.
With `COc1cccc2c1N(CC(=O)Nc1ccc(Br)cn1)CCC2`, the INHIBITION is on record as 66.7%.
With `COCC(=O)N1CCC2(CC1)CC(N1CCOCC1)c1ccc(C)cc12` (configuration not stated), the INHIBITION is reported as -24.8%.
With `O=C(NCCCN1CCOCC1)c1ccn(-c2ccc3ccccn23)n1` the figure was 39.8%; with `Cc1nn(C)c(C)c1C(=O)NC(C)CC(=O)c1cccs1` (configuration not stated), 61.4%.
For `CCC1=N[C@@]2(CC[C@@H]3CN(C(=O)NCc4ccccc4)C[C@@H]32)C(=O)N1`, the INHIBITION is listed as 50%.
Consider `Cc1cc(C)c(CNC(=O)N2CCCC2c2ccccn2)c(=O)[nH]1` (configuration not stated), for which the INHIBITION is listed as -14.7%.
As for `CC(C)Cc1cc(-c2cc(-c3ccc[nH]3)nc(N)c2C#N)n[nH]1`, the INHIBITION is 48.8%.
Turning to `O=C(NC1CCC1)[C@H]1C[C@H]2CN(C(=O)Nc3ccc(F)cc3)C[C@@H]1O2`, the INHIBITION was 1.9%.
`CCc1nnc2n1CCN(C(=O)CN(CC)CC)C2`: the INHIBITION is recorded as 49.8%.
For `CC(C)CC(=O)N1CCCC1c1cc(CO)[nH]n1` (configuration not stated), the INHIBITION was -0.7%.
On to `CC(C)N1CCOC(Cc2nn3c(Cc4ccccc4)nnc3s2)C1` (configuration not stated), for which the INHIBITION stood at 45.5%.
With `Cc1n[nH]c(=O)c(C(=O)N2CCN(CCc3cccs3)CC2)c1C` the figure was -36.1%; with `Fc1cnc(N2CCN3C[C@H](Oc4cccnc4)C[C@H]3C2)nc1`, 82.2%; with `Cc1cc(C(=O)N2CCC3(CC2)c2nc[nH]c2CCN3CC(C)C)no1`, 20.4%.
With `Cn1c(CN2CCCCC2)cc(=O)c(O)c1CN1CCCCC1` the figure was 74%; with `CCCN1CCC(NC(=O)c2csc(C)c2-c2ccc(C)cc2)CC1`, 1.56%; with `CN(Cc1noc(C(C)(C)C)n1)C1CCCN(c2cccnn2)C1` (configuration not stated), 66.2%.
As for `CN(Cc1ccccn1)C(=O)CNC(=O)N1CCc2ccccc2C1`, the INHIBITION is recorded as 21.2%.
With `CN1CCOCC12CCN(c1ccc(C#N)cc1)CC2` the figure was -15.3%; with `CC(O)C1CCN(C(=O)CCOc2ccccc2F)CC1` (configuration not stated), -17.8%; with `COCCn1cc(NC(=O)NCC(c2cccc(F)c2)N(C)C)cn1` (configuration not stated), 49.7%.
As for `NC(=O)CN1CCC(C(=O)NCCc2nc(-c3ccccc3)cs2)CC1`, the figure is -53.6%; as for `Cc1cc(NC(=O)C(C)N2CCN(c3ccc(C#N)cc3F)CC2)no1` (configuration not stated), 55%.
Take `O=C(NC(c1ccccc1)c1cccnc1)C1CC1` (configuration not stated): the INHIBITION was 25.8%.
Regarding `CCn1nc(CC(C)C)cc1C(=O)NCc1c(C)cc(C)nc1OC`, the INHIBITION was 47.3%.
In the case of `CCN(Cc1ccoc1)C(=O)NC1CCN(CC2CC2)C1` (configuration not stated), the INHIBITION is 19.3%.
Take `COc1ccccc1CN1CCc2c(nc(-c3ccccn3)[nH]c2=O)C1`: the INHIBITION amounted to 25.6%.
As for `O=C(c1cnccn1)N1C[C@@H]2[C@@H](C1)OCC(=O)N2CC1CCCC1`, the INHIBITION was found to be 91.9%.
As for `CCN1CCn2c(C)cnc2C12CCN(C(=O)N(C)C)CC2`, the INHIBITION came out at -18.4%.
With `CN(C)CC1CN(C(=O)Cc2ccccc2)Cc2nccn2C1` (configuration not stated), the INHIBITION is on record as 31.6%.
Turning to `Cc1c(NC(C)C(C)C)cccc1C(=O)NCc1cnn(C)c1` (configuration not stated), the INHIBITION is on record as 29.3%.
With `CC(C)(C)c1nnc2n1C(C(=O)N1CCN(c3ncccn3)CC1)CC2` (configuration not stated), the INHIBITION is listed as 14.3%.
With `CC(C)N(C)Cc1cc(=O)n2c(n1)CN(C(=O)c1cnccn1)CCC2` the figure was 33.5%; with `Cc1nonc1OCCNc1ncnc2sc3c(c12)CCNC3`, 6.94%.
Consider `O=C1[C@@H]2CCN(Cc3ccoc3)C[C@@H]2OCCN1Cc1cccc(F)c1`, for which the INHIBITION is 70.7%.
In the case of `CN1C(Cn2cccn2)C[C@@H]2CN(Cc3cnn(C)c3)CC[C@@H]21` (some centres not stated), the INHIBITION was -10.3%.
With `C[C@@H](NC(=O)c1cnccn1)c1c(-c2ccc(Cl)cc2)noc1C(=O)O` the figure was 26%.
Consider `CCn1c(C(=O)N2CCCN(CC(N)=O)CC2)cc2ccccc21`, for which the INHIBITION was -27.8%.
As to `O=C(c1cccc2c1OCO2)N1CCC(N2CCCC2)CC1`, the INHIBITION was -17.4%.
As to `Cn1cc(C(=O)NCc2cncc3c2CCN(S(C)(=O)=O)C3)cn1`, the INHIBITION turned out to be 38.5%.
